{"source": "PubChem BioAssay (EPA / NIEHS)", "note": "Records with an inconclusive call do not appear. Calls of active or inactive are those of the source. How the source made its calls: active means hit-call score of the fitted dose curve at least 0.9, where 1 is the maximum; inconclusive means response in the unintended direction; inactive means score below 0.9."}
{"read-out": "xenobiotic metabolism (CYP1A2), CYP1A2 (gene 1544)", "test": "CLD_CYP1A2_24hr: CellzDirect (CLD) Gene Expression Assay for xenobiotic metabolism (CYP1A2) at 24 hours (AID 2283683)", "method": "CLD_24hr is a cell-based, multiplexed-readout assay that uses hepatocyte, a human liver primary cell, with measurements taken at 24 hours after chemical dosing in a 96-well plate.CLD_CYP1A2_24hr is one of 16 assay component(s) measured or calculated from the CLD_24hr assay. It is designed to make measurements of mRNA induction, a form of inducible reporter, as detected with chemiluminescence signals by Quantitative Nuclease Protection Assay (qNPA) technology.Data from the assay component CLD_CYP1A2_24hr was analyzed at the endpoint, CLD_CYP1A2_24hr, in the positive analysis fitting direction relative to DMSO as the negative control and baseline of activity. Using a type of inducible reporter, gain-of-signal activity can be used to understand changes in the reporter gene as they relate to the gene CYP1A2. Furthermore, this assay endpoint can be referred to as a primary readout. To generalize the intended target to other relatable targets, this assay endpoint is annotated to the cyp intended target family, where subfamily is xenobiotic metabolism.\nHuman hepatocyte cultures were treated daily for two consecutive days with fresh dosing solutions containing appropriate concentrations of the 320 ToxCast chemicals (chemical identities were blinded to CellzDirect and other ToxCast collaborators), vehicle control (0.2% DMSO), and positive control inducers as summarized in Table 1. Due to the large number of treatment groups and chemicals examined, the ToxCast chemicals were divided into two groups (spanning two independent cultures of hepatocytes from separate donor preparations (Hu778: ToxCast plates 1 and 2; Hu776: ToxCast plates 3 and 4). Each preparation of human hepatocyte cultures was treated with respective vehicle control, medium only control, set of six positive controls/reference chemicals for the five hepatic receptor pathways, and a subset of eight of the ToxCast chemicals (indoxacarb, pyrithiobac-sodium, norflurazon, cyhalofop-butyl, methomyl, thiram, acetochlor, and propiconazole). These replicate data, coupled with internal replicates designed within the blinded ToxCast chemical library, provided additional data to evaluate interindividual differences between hepatocyte preparations and their potential impact on chemical profiles.Cell morphology and integrity were evaluated using phase-contrast microscopy as an indicator of hepatocyte cell health (Tyson & Green, 1987). Cultures for each treatment group (i.e., media, vehicle [0.2% DMSO], positive control inducers [multiple concentrations], and the ToxCast chemicals [multiple concentrations]) were observed and cell morphology was assessed relative to vehicle control cultures at each harvest time point (0, 6, 24, or 48 h). […] Images were evaluated at the conclusion of the study to assess changes in cell integrity and account for the effects of chemical exposure on uncharacteristic changes in concentration-dependent gene expression profiles. The results from these determinations of apparent cytotoxicity were annotated (yes/no) alongside the corresponding qNPA data for reference.At the conclusion of each treatment period, hepatocyte cultures (96-well) were washed with 1 volume of HBSS, lysed by addition of 25 ul ArrayPlate lysis buffer (HTG, Tucson, AZ), and 70 ul/well of Denaturation Oil, denatured by incubation at 95C for 10 min, and frozen at approximately -70C until analysis by nuclease protection assay (qNPA) (Roberts et al., 2007). For qNPA analysis, cell lysates were thawed at 50C for approximately 30 min, qNPA probes were added, and samples were incubated at 95C for 10 min to begin the detection process by denaturing the target RNA, dissociating the duplexes and secondary structure hybridization. At the conclusion of the hybridization period, S1 nuclease reagent was added to each sample to digest all nonprotected nucleotides at 50C for 60-90 min. […]"}
{"smiles": "CCOC(=O)C(C)Oc1ccc(Oc2cnc3cc(Cl)ccc3n2)cc1", "note": "(stereo not given)", "outcome": "inactive"}
{"smiles": "CSC(=O)c1cccc2nnsc12", "AC50": "20 µM (active)"}
{"smiles": "C#CCOC(=O)[C@@H](C)Oc1ccc(Oc2ncc(Cl)cc2F)cc1", "outcome": "inactive"}
{"smiles": "CCCN(CCC)C(=O)SCC", "outcome": "inactive"}
{"smiles": "CCCCOCCOCCOCc1cc2c(cc1CCC)OCO2", "AC50": "0.858 µM (active)"}
{"smiles": "CCN(CC)C(=O)c1cccc(C)c1", "outcome": "inactive"}
{"smiles": "S=C([S-])NCCNC(=S)[S-].[Mn+2]", "outcome": "inactive"}
{"smiles": "CCCCCOC(=O)COc1cc(N2C(=O)C3=C(CCCC3)C2=O)c(F)cc1Cl", "outcome": "inactive"}
{"smiles": "CCSC(=O)N(CC(C)C)CC(C)C", "outcome": "inactive"}
{"smiles": "CCC(C)OC(=O)N1CCCCC1CCO", "note": "(stereo not given)", "outcome": "inactive"}
{"smiles": "N#CSCSc1nc2ccccc2s1", "AC50": "7.18 µM (active)"}
{"smiles": "COC(=O)c1ccccc1S(=O)(=O)NC(=O)Nc1nc(OC(F)F)cc(OC(F)F)n1", "AC50": "0.233 µM (active)"}
{"smiles": "O=C(O)C1(C(=O)Nc2ccc(Cl)cc2Cl)CC1", "AC50": "20 µM (active)"}
{"smiles": "CCN(Cc1c(F)cccc1Cl)c1c([N+](=O)[O-])cc(C(F)(F)F)cc1[N+](=O)[O-]", "AC50": "0.418 µM (active)"}
{"smiles": "Oc1ccc(C(c2ccc(O)cc2)C(Cl)(Cl)Cl)cc1", "outcome": "inactive"}
{"smiles": "CC1(C)C(C=C(Cl)Cl)C1C(=O)OCc1cccc(Oc2ccccc2)c1", "note": "(stereo not given)", "outcome": "inactive"}
{"smiles": "COC(=O)c1c(Cl)nn(C)c1S(=O)(=O)NC(=O)Nc1nc(OC)cc(OC)n1", "AC50": "0.797 µM (active)"}
{"smiles": "O=C(Nc1ccc([N+](=O)[O-])cc1Cl)c1cc(Cl)ccc1O", "AC50": "3.97 µM (active)"}
{"smiles": "c1ccc2[nH]c(-c3cscn3)nc2c1", "AC50": "0.345 µM (active)"}
{"smiles": "CCCN(CCC)c1c([N+](=O)[O-])cc(C(F)(F)F)c(N)c1[N+](=O)[O-]", "AC50": "2.34 µM (active)"}
{"smiles": "CCCCC(CC)CN1C(=O)C2C3C=CC(C3)C2C1=O", "note": "(stereo not given)", "AC50": "7.81 µM (active)"}
{"smiles": "S=C(S)NCCNC(=S)S.[Mn+2].[S-]C([S-])=NCCN=C([S-])[S-].[Zn+2]", "outcome": "inactive"}
{"smiles": "CCCCCCC(C)OC(=O)COc1nc(F)c(Cl)c(N)c1Cl", "note": "(stereo not given)", "outcome": "inactive"}
{"smiles": "CCOC(=O)[C@H](C)Oc1ccc(Oc2nc3ccc(Cl)cc3o2)cc1", "outcome": "inactive"}
{"smiles": "OB(O)O", "outcome": "inactive"}
{"smiles": "COc1nc(C)nc(NC(=O)NS(=O)(=O)c2ccccc2OCCCl)n1", "outcome": "inactive"}
{"smiles": "CC(C)(C)[C@@H](O)[C@@H](Cc1ccc(Cl)cc1)n1cncn1", "outcome": "inactive"}
{"smiles": "COC(=O)c1ccc(I)cc1S(=O)(=O)NC(=O)Nc1nc(C)nc(OC)n1", "outcome": "inactive"}
{"smiles": "CCOC(=O)C(C)Oc1ccc(Oc2nc3ccc(Cl)cc3o2)cc1", "note": "(stereo not given)", "outcome": "inactive"}
{"smiles": "CCCCOC(=O)[C@@H](C)Oc1ccc(Oc2ccc(C(F)(F)F)cn2)cc1", "AC50": "20 µM (active)"}
{"smiles": "CN(C)C(=O)Nc1ccc(Cl)c(Cl)c1", "AC50": "4.42 µM (active)"}
{"smiles": "CCNc1nc(N)nc(Cl)n1", "outcome": "inactive"}
{"smiles": "CCOC(=O)NCCOc1ccc(Oc2ccccc2)cc1", "outcome": "inactive"}
{"smiles": "Cc1nn(C)c(Oc2ccccc2)c1C=NOCc1ccc(C(=O)OC(C)(C)C)cc1", "AC50": "37.4 µM (active)"}
{"smiles": "COc1c(Cl)ccc(Cl)c1C(=O)O", "outcome": "inactive"}
{"smiles": "c1ccc(Nc2ccccc2)cc1", "AC50": "6.41 µM (active)"}
{"smiles": "COC(=O)c1ccc(CNS(C)(=O)=O)cc1S(=O)(=O)NC(=O)Nc1nc(OC)cc(OC)n1", "outcome": "inactive"}
{"smiles": "COC(=O)c1ccccc1C(=O)O", "outcome": "inactive"}
{"smiles": "COC(=O)c1cccc(C)c1S(=O)(=O)NC(=O)Nc1nc(OCC(F)(F)F)nc(N(C)C)n1", "AC50": "6.03 µM (active)"}
{"smiles": "CCCCC(CC)COC(=O)c1ccccc1C(=O)O", "note": "(stereo not given)", "outcome": "inactive"}
